Assay results as given in PubChem BioAssay (NCATS).
Values joined by “and” are separate entries in the source; they are usually repeats but may differ in a detail not shown here. Equal values may be shown once. Inconclusive results are not listed. Active and inactive are the calls of the source. Calls come from the whole dose curve; as a rule, active = well fitted curve in the direction sought with a large enough effect; inconclusive = small, poorly fitted or top-dose-only effect, or another doubt; inactive = no such curve, though single readings can be large; an effect the other way counts as inactive or inconclusive.

Legend:
CRL-7250 = normal cell line; experiment: Cytotoxic Profiling of Annotated Libraries Using Quantitative High-Throughput Screening (AID 1296008); conditions: Five cell lines viability, CellTiter-Glo ATP luminescence, 48-72 h; max response: hits give low values; note: nearly all actives have a fitted effect of over 60% in size; note: potency is the fitted concentration of half-maximal effect
In short: (§1)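 Compounds were pin-transferred onto cells and incubated 48 or 72 hr at 37 degree Celsius, 95% humidity. CellTiter-Glo was added, plates sat 10 min at room temperature, then ATP-coupled luminescence was imaged as the viability read-out.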

HEK293 = experiment: as above; conditions: Five cell lines viability, CellTiter-Glo ATP luminescence, 48-72 h; max response: hits give low values
In short: as §1

HaCat [1] = experiment: as above; conditions: Five cell lines viability, CellTiter-Glo ATP luminescence, 48-72 h; max response: hits give low values
In short: as §1

KB-3-1 = experiment: as above; conditions: Five cell lines viability, CellTiter-Glo ATP luminescence, 48-72 h; max response: hits give low values
In short: as §1

NIH3T3 [2] = experiment: as above; conditions: Five cell lines viability, CellTiter-Glo ATP luminescence, 48-72 h; max response: hits give low values
In short: as §1

MCC-13 = experiment: qHTS assay to identify novel small-molecules to repurpose for Merkel cell carcinoma treatment (AID 1296009); conditions: MCC and control cell lines, CellTiter-Glo viability, 72 h; series mostly up to 46 µM; note: nearly all actives have a fitted effect of over 60% in size; note: potency is the fitted concentration of half-maximal effect
In short: (§2)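 Viability readout: ATP luminescence (CellTiter-Glo) after 72 hr drug exposure at 37 degree celsius. Dose-response format was 8 points for NPC and 11 points for MIPE; data normalized to in-plate controls.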

MCC-26 = experiment: as above; conditions: MCC and control cell lines, CellTiter-Glo viability, 72 h; series mostly up to 46 µM
In short: as §2

MKL-1 = experiment: as above; conditions: MCC and control cell lines, CellTiter-Glo viability, 72 h; series mostly up to 46 µM
In short: as §2

MKL-2 = experiment: as above; conditions: MCC and control cell lines, CellTiter-Glo viability, 72 h; series mostly up to 46 µM
In short: as §2

UISO = experiment: as above; conditions: MCC and control cell lines, CellTiter-Glo viability, 72 h; series mostly up to 46 µM
In short: as §2

WaGa = experiment: as above; conditions: MCC and control cell lines, CellTiter-Glo viability, 72 h; series mostly up to 46 µM
In short: as §2

C33A = experiment: Primary qHTS to identify gynecologic anti-cancer compounds using libraries of approved drugs and bioactive compounds (AID 1345084); conditions: Gynecologic cancer cell panel viability, ATPlite luminescence, 48 h; series mostly up to 57.5 µM; note: nearly all actives have a fitted effect of over 55% in size
In short: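 Measured: luminescence after ATPlite addition (15 min, RT). Exposure: 48 h, 37 C, 5% CO2.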

HEK293T = experiment: qHTS assay to identify novel small-molecules to repurpose for Merkel cell carcinoma treatment (AID 1296009); conditions: MCC and control cell lines, CellTiter-Glo viability, 72 h; at 44.8 µM (top of the series); note: nearly all actives have a fitted effect of over 60% in size; note: potency is the fitted concentration of half-maximal effect
In short: as §2

NIH3T3 [3] = experiment: as above; conditions: MCC and control cell lines, CellTiter-Glo viability, 72 h; at 44.8 µM (top of the series) unless noted
In short: as §2

HACAT [4] = experiment: as above; conditions: MCC and control cell lines, CellTiter-Glo viability, 72 h; at 44.8 µM (top of the series) unless noted
In short: as §2
% is set by controls: 0 for no effect and ±100 for the full control effect.

COc1cc(Nc2ncc(F)c(Nc3ccc4c(n3)NC(=O)C(C)(C)O4)n2)cc(OC)c1OC
active: Potency (CRL-7250) 2.31 µM | Potency (HEK293) 8.33 µM | Potency (NIH3T3 [2]) 8.2 µM
inactive: max response (HaCat [1]) -23.4% | max response (KB-3-1) 2.88% | Potency (MCC-13) | Potency (MCC-26) | Potency (MKL-1) | Potency (MKL-2) | Potency (UISO) | Potency (WaGa) | Potency (C33A)

O=c1cc(-c2cccc3c2Sc2ccccc2S3)oc(N2CCOCC2)c1
inactive: outcome (CRL-7250) | outcome (HEK293) | max response (HaCat [1]) -21.6% | outcome (KB-3-1) | outcome (NIH3T3 [2]) | outcome (HEK293T) | Potency (MCC-13) | Potency (MCC-26) | Potency (MKL-1) | Potency (MKL-2) | outcome (NIH3T3 [3]) | Potency (UISO) | Potency (WaGa)

O=c1cc(CN2CCOCC2)occ1OCCCCCSc1ccnc2cc(C(F)(F)F)ccc12
inactive: max response (HaCat [1]) -9.94% | max response (KB-3-1) -24.2% | max response (NIH3T3 [2]) 0.796% | Potency (MCC-13) | Potency (MCC-26) | Potency (MKL-1) | Potency (MKL-2)
active: Potency (CRL-7250) 11.8 µM and 9.2 µM | Potency (HEK293) 8.33 µM and 4.11 µM

O=C(OCC#CCSc1nnc(-c2cccc3ccccc23)o1)c1cc2ccccc2s1
inactive: max response (CRL-7250) 3.01% | outcome (HEK293) | max response (HaCat [1]) -10.9% | max response (KB-3-1) -5.32% | outcome (NIH3T3 [2]) | outcome (HEK293T) | Potency (MCC-13) | Potency (MCC-26) | Potency (MKL-1) | Potency (MKL-2) | outcome (NIH3T3 [3]) | Potency (UISO) | Potency (WaGa)

COc1ccc(-c2cc(=O)c3c(O)cc(O)cc3o2)cc1O
inactive: outcome (CRL-7250) | max response (HEK293) -3.68% | max response (HaCat [1]) 3.57% | max response (KB-3-1) -19.6% | max response (NIH3T3 [2]) -2.97% | Potency (MCC-13) | Potency (MCC-26) | Potency (MKL-1) | Potency (MKL-2)

Cc1[nH]c(C=C2C(=O)Nc3ccc(S(=O)(=O)Cc4c(Cl)cccc4Cl)cc32)c(C)c1C(=O)N1CCC[C@H]1CN1CCCC1
inactive: max response (CRL-7250) 1.44% | max response (HaCat [1]) -4.31% | max response (KB-3-1) 1.95% | max response (NIH3T3 [2]) -20.1% | Potency (MCC-13) | Potency (MCC-26) | Potency (UISO)
active: Potency (HEK293) 23.5 µM | Potency (MKL-1) 18.7 µM | Potency (MKL-2) 3.72 µM

CCOC1OC(=O)C[C@H]1NC(=O)[C@@H]1CCCN1C(=O)[C@@H](NC(=O)c1ccc(N)c(Cl)c1)C(C)(C)C (some centres undefined)
inactive: outcome (CRL-7250) | max response (HEK293) -6.79% | outcome (HaCat [1]) | outcome (KB-3-1) | outcome (NIH3T3 [2]) | outcome (HACAT [4]) | Potency (MCC-13) | Potency (MKL-1) | Potency (MKL-2) | outcome (NIH3T3 [3]) | Potency (UISO)

N#Cc1ccc(NC(=O)Nc2ccccc2Br)c2n[nH]nc12
inactive: max response (CRL-7250) -24.9% | max response (HEK293) -11% | outcome (HaCat [1]) | max response (KB-3-1) 1.71% | max response (NIH3T3 [2]) 3.86% | outcome (HACAT [4]) | Potency (MCC-13) | Potency (MKL-1) | Potency (MKL-2) | Potency (UISO) | Potency (WaGa)

CCN(CC)CCOc1ccc(C(=C(Cl)c2ccccc2)c2ccccc2)cc1
inactive: max response (CRL-7250) -5.74% | outcome (HEK293) | max response (HaCat [1]) -8.22% | outcome (KB-3-1) | max response (NIH3T3 [2]) 2.62% | outcome (HEK293T) | Potency (MCC-13) | Potency (MCC-26) | Potency (MKL-1) | Potency (MKL-2) | Potency (UISO) | Potency (WaGa)

NC1=N[C@@]2(c3cc(NC(=O)c4ccc(F)cn4)ccc3F)COC[C@@H]2CS1
active: Potency (MKL-1) 10.5 µM
inactive: outcome (CRL-7250) | max response (HEK293) -6.98% | max response (HaCat [1]) -6.87% | max response (KB-3-1) 8.68% | max response (NIH3T3 [2]) 4.73% | Potency (MCC-13) | Potency (MCC-26) | Potency (MKL-2)

CC#CCn1c(N2CCC[C@@H](N)C2)nc2c1c(=O)n(Cc1nc(C)c3ccccc3n1)c(=O)n2C
inactive: max response (CRL-7250) 0.558% | max response (HEK293) -21.1% | max response (HaCat [1]) 3.66% | max response (KB-3-1) -0.824% | outcome (NIH3T3 [2]) | Potency (MCC-13) | Potency (MCC-26) | Potency (MKL-1) | Potency (MKL-2) | outcome (NIH3T3 [3]) | Potency (UISO) | Potency (WaGa)

OC[C@H]1O[C@@H](n2cnc3c2NC=NC[C@@H]3O)C[C@H]1O
inactive: max response (CRL-7250) 2.48% | outcome (HEK293) | max response (HaCat [1]) 1.63% | max response (KB-3-1) -3.46% | outcome (NIH3T3 [2]) | outcome (HEK293T) | Potency (MCC-13) | Potency (MKL-1) | Potency (MKL-2) | outcome (NIH3T3 [3]) | Potency (UISO) | Potency (WaGa)

NC(=O)NN=Cc1ccc([N+](=O)[O-])o1
inactive: outcome (CRL-7250) | max response (HEK293) 1.13% | outcome (HaCat [1]) | max response (KB-3-1) 2.76% | outcome (NIH3T3 [2]) | outcome (HACAT [4]) | Potency (MCC-13) | Potency (MKL-1) | Potency (MKL-2) | outcome (NIH3T3 [3]) | Potency (UISO)

O=C(CCc1ccc(O)cc1)c1c(O)cc(O)cc1O[C@@H]1O[C@H](CO)[C@H](O)[C@H](O)[C@H]1O
inactive: max response (CRL-7250) -9.67% | max response (HEK293) 1.98% | max response (HaCat [1]) -1.37% | max response (KB-3-1) 1.32% | max response (NIH3T3 [2]) -7.96% | Potency (MCC-13) | Potency (MCC-26) | Potency (MKL-1) | Potency (UISO) | Potency (WaGa)
